Source: PubChem BioAssay AID602365 (National Center for Advancing Translational Sciences (NCATS), 2012)
Inconclusive results are not listed. Calls of active or inactive are those of the source. Calls come from the whole dose curve; as a rule, active = well fitted inhibition curve with a large enough effect; inconclusive = small, poorly fitted or top-dose-only effect; inactive = flat fitted curve, though single readings scatter.

Target: Luciferin 4-monooxygenase (Photinus pyralis) (UniProt P08659)
Test: FLuc inhibitory activity for the follow-up compounds in a biochemical assay with 1mM D-luciferin
Details: purified FLuc, luminescence; series mostly up to 57.5 µM; activity change, negative = inhibition: at the top concentration
Excerpt: NCGC Assay Overview: Firefly (Photinus pyralis) luciferase is one of the most commonly used transcriptional reporters. It is considered one of the more dynamically responsive reporters - that is, responsive to changes in reporter transcription - as it requires no post-translational modifications and is enzymatically active directly after protein synthesis (Wood, 1998). With no endogenous expression in mammalian cells and without the requirement of external excitation, it offers very little background signal, thus generally providing excellent signal to background for most assays. Previous profiling work to determine the prevalence of compounds that affect FLuc enzymatic activity (PubChem AID 411) identified that ~3% of the MLSMR library (then at ~72K) inhibited FLuc. […] Of the compounds identified in this profile that inhibited FLuc, 151 compounds were selected for further analysis, in an effort to better understand their mode of inhibiting FLuc. The assay described here was to determine the activity of the compounds in a FLuc assay that contained a KM concentration of ATP and a high concentration (1mM) of D-luciferin.
NCGC Assay Protocol Summary: Reagents: 50mM Tris acetate, pH 7.5; 10mM Mg acetate; 1mM D-luciferin (Sigma #L9504); 10uM ATP; 0.01% Tween-20; 0.05% BSA; 10nM P. pyralis luciferase (Sigma #L9506) Control compounds used were two known firefly luciferase inhibitors (3-(5-(3-chlorophenyl)-1,2,4-oxadiazol-3-yl)benzoic acid and 5-(2-fluorophenyl)-3-phenyl-1,2,4-oxadiazole), and DMSO. Three microliters containing firefly luciferase substrates in buffer (final concentrations: 50mM Tris acetate, pH 7.5, 10mM Mg acetate, 0.01% Tween-20, 0.05% BSA, 1mM D-luciferin, 10uM ATP) are dispensed into each well of a Greiner white, solid-bottom 1536-well format plate using a flying reagent dispenser (FRD). These assay plates were then treated with 23nL of compound or DMSO using a Kalypsys pin tool, which allows for delivery of a 12-point intraplate titration of each compound to the assay plate (quantitative HTS), with a final compound concentrations ranging from approximately ~60uM to 0.3nM. One microliter of firefly luciferase in […] Tris-acetate buffer was then delivered by FRD to each well for a final enzyme concentration of 10nM. Luciferase activity was then measured using a ViewLux CCD imager (PerkinElmer), with an average exposure time of 2-30 seconds (2X binning, medium/high gain).

Sequence of Luciferin 4-monooxygenase (Photinus pyralis) (P08659 whole entry, looked up): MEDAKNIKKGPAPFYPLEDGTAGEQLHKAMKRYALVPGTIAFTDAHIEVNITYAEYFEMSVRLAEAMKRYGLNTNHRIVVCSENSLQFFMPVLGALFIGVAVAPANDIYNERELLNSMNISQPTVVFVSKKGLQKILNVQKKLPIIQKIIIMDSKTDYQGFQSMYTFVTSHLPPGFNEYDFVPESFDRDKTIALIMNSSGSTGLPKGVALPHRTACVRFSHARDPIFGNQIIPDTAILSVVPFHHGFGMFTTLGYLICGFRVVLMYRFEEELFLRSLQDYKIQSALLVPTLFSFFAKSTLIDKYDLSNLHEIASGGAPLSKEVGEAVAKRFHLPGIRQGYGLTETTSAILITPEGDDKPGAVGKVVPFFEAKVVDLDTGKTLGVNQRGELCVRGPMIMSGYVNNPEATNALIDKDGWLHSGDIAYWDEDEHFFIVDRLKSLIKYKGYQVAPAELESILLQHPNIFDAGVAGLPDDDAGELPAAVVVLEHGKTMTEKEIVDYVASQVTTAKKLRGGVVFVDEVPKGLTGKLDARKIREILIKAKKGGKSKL

| SMILES | Potency | activity change, negative = inhibition |
| --- | --- | --- |
| CC(C)(C)C(=O)Nc1ccc(-c2nc3ccccc3s2)cc1 | 0.0411 µM (active) | – |
| Cc1c(NS(C)(=O)=O)cccc1-c1nc2ccccc2s1 | 16.3 µM (active) | – |
| Cc1ccc(NS(=O)(=O)c2ccc(Cl)c(C(=O)Nc3cccc(C(=O)O)c3)c2)cc1 | – | -7.82% (inactive) |
| CC(=O)Oc1ccc(C(=O)Nc2ccccc2C(=O)Nc2ccc(C(=O)O)cc2)cc1 | 18.3 µM (active) | – |
| CCOc1ccc2nc(NC(=O)c3ccccn3)sc2c1 | 2.06 µM (active) | – |
| Cc1ccc(S(=O)(=O)N2CCOCC2)cc1C(=O)Nc1ccccc1C(=O)O | – | -7.96% (inactive) |
| Cc1ccc(C(=O)Nc2ccc(C(=O)O)cc2)cc1S(=O)(=O)NCc1ccccc1 | – | -15.4% (inactive) |
| O=C(Nc1c(Cl)cc(Cl)cc1-c1nc2ccccc2s1)c1ccc(Br)o1 | – | -2.74% (inactive) |
| COc1ccc2nc(NC(=O)c3nc(S(=O)(=O)Cc4ccc(C)cc4)ncc3Cl)sc2c1 | – | 0.938% (inactive) |
| CCOc1ccc2nc(NC(=O)Cc3cccs3)sc2c1 | 18.3 µM (active) | – |
| NC(=O)Cc1ccc2sc(-c3ccccc3)nc2c1 | 13 µM (active) | – |
| O=C(Nc1ccccc1C(=O)O)c1ccc(NC(=O)C2CC2)cc1 | 4.11 µM (active) | – |
| CC(=O)Oc1ccc(C(=O)Nc2ccccc2C(=O)Nc2cccc(C(=O)O)c2)cc1 | 16.3 µM (active) | – |
| CCn1c(C)nc2cc(-c3nc4n(n3)Cc3ccccc3-4)ccc21 | 0.163 µM (active) | – |
| COc1cc(OC)cc(-c2nc3ccccc3s2)c1 | 18.3 µM (active) | – |
| O=C(Cc1ccc(Cl)cc1)Nc1cccc(C(=O)Nc2ccccc2C(=O)O)c1 | 36.6 µM (active) | – |
| O=C(Cc1ccccc1)Nc1ccc(C(=O)Nc2ccccc2C(=O)O)cc1 | 20.6 µM (active) | – |
| CC(C)c1ccc(C(=O)Nc2ccc(-c3nc4ccccc4s3)c(Cl)c2)cc1 | – | -7.4% (inactive) |
| Nc1ccc2nc(-c3ccccc3)sc2c1 | 0.919 µM (active) | – |
| COc1ccc2nc(NC(=O)C3CCN(S(=O)(=O)c4cccnc4)CC3)sc2c1 | – | -3.84% (inactive) |

| SMILES | Potency | activity change, negative = inhibition |
| --- | --- | --- |
| Nc1ccc(-c2nc3ccc(C(=O)O)cc3s2)cc1 | 1.16 µM (active) | – |
| O=C(Nc1ccccc1C(=O)O)c1ccccc1 | – | -19.5% (inactive) |
| Cc1ccc2nc(-c3ccc(NC(=O)CN4CCN(C(=O)c5ccco5)CC4)cc3)sc2c1 | 14.6 µM (active) | – |
| Cc1c(NC(=O)C(C)(C)C)cccc1-c1nc2ccccc2s1 | 10.3 µM (active) | – |
| COc1ccc2nc(NC(=O)CCc3nc(-c4ccccc4F)no3)sc2c1 | – | -3.48% (inactive) |
| CC(C)C(=O)Nc1cccc(C(=O)Nc2ccccc2C(=O)O)c1 | 18.3 µM (active) | – |
| Cc1c(NC(=O)c2cccs2)cccc1-c1nc2ccccc2s1 | 14.6 µM (active) | – |
| O=C(Nc1ccc(-c2nc3ccccc3s2)cc1)C1=COCCO1 | 0.366 µM (active) | – |
| Cc1ccc2nc(-c3ccc(N)cc3)sc2c1 | 0.517 µM (active) | – |
| Cc1ccc(C(=O)Nc2cccc(C(=O)O)c2)cc1S(=O)(=O)N1CCOCC1 | 16.3 µM (active) | – |
| COc1ccc(C(=O)Nc2ccccc2C(=O)N/N=C/c2ccc(O)c(OC)c2)cc1 | 0.0103 µM (active) | – |
| COc1ccc(NS(=O)(=O)c2cccc(C(=O)Nc3ccccc3C(=O)O)c2)cc1 | – | -13.9% (inactive) |
| COc1ccc2nc(NC(=O)c3ccc(NS(=O)(=O)c4cccs4)cc3)sc2c1 | 18.3 µM (active) | – |
| O=C(O)c1cccc(NC(=O)c2cccc(S(=O)(=O)N3CCc4ccccc43)c2)c1 | – | -14.4% (inactive) |
| CCOc1ccc2nc(NC(=O)c3ccccc3)sc2c1 | 1.46 µM (active) | – |
| O=C(O)c1ccc(NC(=O)c2cccc(C(=O)Nc3ccc(C(=O)O)cc3)c2)cc1 | – | -16.3% (inactive) |
| Cc1ccc(C(=O)Nc2ccc(C(=O)O)cc2)cc1S(=O)(=O)Nc1ccccc1 | – | 2.27% (inactive) |
| Nc1ccccc1-c1nc2ccccc2s1 | 18.3 µM (active) | – |
| COc1ccc2nc(NC(=O)c3cnccn3)sc2c1 | 6.51 µM (active) | – |
| COc1ccc(CC(=O)Nc2ccc(-c3nc4ccccc4s3)c(C)c2)cc1 | – | -11.1% (inactive) |
